Measured values: the supplement of paper PMC10849652
Of roughly 8,800 targets only a part is listed; those with a hit were picked by preference. About 0.5% of all pairs of compound and target were hits.

How the values were obtained:
Experiment in all cases: log2 fold change, soluble protein after heating vs DMSO (PISA); higher = thermal stabilisation; K562 lysate, 10 uM; active = over 0.2 and 3.5 SD of the protein, either way, in both replicates (recomputed)
[1] = compound: Cc1cn(-c2cc(NC(=O)c3ccc(C)c(Nc4nccc(-c5cccnc5)n4)c3)cc(C(F)(F)F)c2)cn1 [nilotinib]
In short: (§1)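 K562 pellets were dounce-homogenised in PBS pH 7.4 with 1 mM MgCl2, and the crude extract at 1 mg/mL protein was treated with 10 μM compound for 30 min. Aliquots were heated for 3 min across 48°C-58°C, pooled, and brought to 0.5% NP-40 at 4°C; soluble protein was the supernatant after 21,000xg for 90 min. Soluble protein was quantified by TMTpro 16plex LC-MS/MS with channel sums equalised, and reported as log2 fold change in thermal stability against DMSO controls, with values from duplicates.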

[2] = compound: Cc1nc(Nc2n[nH]c3c2CN(C(=O)N[C@H](CN(C)C)c2ccccc2)C3(C)C)c2sccc2n1
In short: as §1

[3] = compound: Cc1nc(Nc2ncc(C(=O)Nc3c(C)cccc3Cl)s2)cc(N2CCN(CCO)CC2)n1 [dasatinib]
In short: as §1

[4] = compound: Cc1ncc(-c2ccnc(Nc3ccc(S(C)(=O)=O)cc3)n2)n1C(C)C
In short: as §1

[5] = compound: Cn1cc(-c2ccc3c(c2)CCN3C(=O)Cc2cccc(C(F)(F)F)c2)c2c(N)ncnc21
In short: as §1

[6] = compound: Cn1cc(CNCC2CCN(c3ncc(C(=O)NO)cn3)CC2)c2ccccc21 [quisinostat]
In short: as §1

[7] = compound: Cn1cncc1[C@@](N)(c1ccc(Cl)cc1)c1ccc2c(c1)c(-c1cccc(Cl)c1)cc(=O)n2C [tipifarnib]
In short: as §1

[8] = compound: NC(=O)Nc1cc(-c2cccc(F)c2)sc1C(=O)N[C@H]1CCCNC1
In short: as §1

[9] = compound: NC(=O)c1cnc(N[C@@H]2CCCC[C@@H]2N)nc1Nc1cccc(-n2nccn2)c1
In short: as §1

[10] = compound: NC1(c2ccc(-c3nc4ccn5c(=O)[nH]nc5c4cc3-c3ccccc3)cc2)CCC1
In short: as §1

[11] = compound: NCC(=O)Nc1ccc(-n2nc(C(F)(F)F)cc2-c2ccc3c(ccc4ccccc43)c2)cc1
In short: as §1

[12] = compound: O=C(CCCCCCC(=O)Nc1ccccc1)NO [vorinostat]
In short: as §1

[13] = compound: O=C(O)c1ccc2c(c1)nc(Nc1cccc(Cl)c1)c1ccncc12 [silmitasertib]
In short: as §1

[14] = compound: O=C1NC(=O)C(c2cnc3ccccn23)=C1c1cn2c3c(cc(F)cc13)CN(C(=O)N1CCCCC1)CC2
In short: as §1

[15] = compound: c1cn2cc(-c3ccc4cn[nH]c4c3)nc(Nc3ccc(N4CCOCC4)cc3)c2n1 [entospletinib]
In short: as §1

Measured: log2 fold change

NT5DC2 isoform 2 (UniProt Q9H857)
inactive: [1] 0.025 | [2] -0.041 | [3] 0.067 | [4] 0.029 | [5] -0.027 | [6] -0.002 | [7] -0.027 | [8] -0.002 | [9] 0.06 | [10] -0.011 | [11] 0.013 | [13] -0.019 | [14] 0 | [15] -0.013
active: [12] -0.272

PAFAH1B3 (UniProt Q15102)
inactive: [1] 0.005 | [2] 0.036 | [3] -0.057 | [4] -0.026 | [5] 0.03 | [6] 0.01 | [7] -0.01 | [8] -0.009 | [9] 0.031 | [10] 0.021 | [11] -0.013 | [12] -0.179 | [13] 0.041 | [14] 0.003 | [15] -0.052

NONO (UniProt Q15233)
UniProt Q15233, sequence (Q15233 whole entry, looked up): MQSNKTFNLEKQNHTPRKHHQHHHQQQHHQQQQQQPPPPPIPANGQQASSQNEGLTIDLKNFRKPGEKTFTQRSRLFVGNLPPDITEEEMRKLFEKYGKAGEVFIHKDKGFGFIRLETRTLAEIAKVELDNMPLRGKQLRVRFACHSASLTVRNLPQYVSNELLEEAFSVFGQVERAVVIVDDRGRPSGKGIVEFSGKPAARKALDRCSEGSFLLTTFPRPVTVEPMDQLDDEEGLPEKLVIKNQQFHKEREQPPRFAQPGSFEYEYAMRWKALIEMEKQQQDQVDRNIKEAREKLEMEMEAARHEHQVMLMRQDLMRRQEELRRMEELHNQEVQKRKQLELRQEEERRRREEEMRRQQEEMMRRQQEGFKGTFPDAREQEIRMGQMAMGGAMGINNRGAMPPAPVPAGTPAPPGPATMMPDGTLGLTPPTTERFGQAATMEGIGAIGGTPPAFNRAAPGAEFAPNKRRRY
active: [12] -0.355
inactive: [1] -0.007 | [2] -0.011 | [3] -0.047 | [4] 0.007 | [5] 0.012 | [6] -0.004 | [7] -0.007 | [8] 0.022 | [9] 0.008 | [10] -0.013 | [11] 0.013 | [13] 0.027 | [14] -0.007 | [15] 0

NOC2L (UniProt Q9Y3T9)
inactive: [1] 0.027 | [2] 0.022 | [3] -0.03 | [4] -0.046 | [5] -0.052 | [6] -0.082 | [7] -0.087 | [8] 0.058 | [9] 0.014 | [10] -0.019 | [11] -0.055 | [12] -0.126 | [13] 0.031 | [14] 0.009 | [15] 0.028

NFKBIB (UniProt Q15653)
UniProt Q15653, sequence (Q15653 whole entry, looked up): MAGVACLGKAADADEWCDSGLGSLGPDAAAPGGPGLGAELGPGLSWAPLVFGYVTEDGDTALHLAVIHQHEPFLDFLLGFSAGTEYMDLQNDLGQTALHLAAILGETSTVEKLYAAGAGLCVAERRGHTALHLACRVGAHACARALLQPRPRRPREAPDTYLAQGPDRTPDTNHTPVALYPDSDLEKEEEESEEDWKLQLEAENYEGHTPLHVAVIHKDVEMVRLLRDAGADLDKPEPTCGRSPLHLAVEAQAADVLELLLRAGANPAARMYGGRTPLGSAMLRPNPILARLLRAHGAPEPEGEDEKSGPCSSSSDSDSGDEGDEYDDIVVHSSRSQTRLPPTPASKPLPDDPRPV
inactive: [1] -0.004 | [2] -0.015 | [3] -0.042 | [4] 0.052 | [5] 0.043 | [6] -0.062 | [7] 0.059 | [8] 0.025 | [9] 0.004 | [10] -0.08 | [11] -0.052 | [12] -0.204 | [13] 0.04 | [14] 0.024 | [15] 0

NOSIP (UniProt Q9Y314)
UniProt Q9Y314, sequence (Q9Y314 whole entry, looked up): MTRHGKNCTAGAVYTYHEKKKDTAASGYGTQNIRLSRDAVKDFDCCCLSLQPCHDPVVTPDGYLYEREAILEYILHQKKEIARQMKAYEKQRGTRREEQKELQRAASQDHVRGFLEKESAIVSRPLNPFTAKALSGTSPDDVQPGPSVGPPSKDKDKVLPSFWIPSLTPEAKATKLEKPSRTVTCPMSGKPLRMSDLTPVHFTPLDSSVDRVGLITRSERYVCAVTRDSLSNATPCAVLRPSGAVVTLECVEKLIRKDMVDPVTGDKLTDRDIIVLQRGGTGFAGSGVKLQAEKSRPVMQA
inactive: [1] 0.005 | [2] 0.009 | [3] -0.018 | [4] 0.027 | [5] -0.019 | [6] -0.151 | [7] -0.021 | [8] 0.003 | [9] -0.015 | [10] 0.006 | [11] -0.015 | [13] -0.047 | [14] 0.002 | [15] 0.013
active: [12] -0.809

PAK1 (UniProt Q13153)
inactive: [1] 0.028 | [2] 0.02 | [3] 0.046 | [4] 0.012 | [5] -0.024 | [6] 0.044 | [7] -0.053 | [8] -0.028 | [9] -0.025 | [10] -0.012 | [11] 0.008 | [12] 0.13 | [13] -0.046 | [14] -0.001 | [15] 0.051

NUCB2 (UniProt P80303)
UniProt P80303, sequence (P80303 whole entry, looked up): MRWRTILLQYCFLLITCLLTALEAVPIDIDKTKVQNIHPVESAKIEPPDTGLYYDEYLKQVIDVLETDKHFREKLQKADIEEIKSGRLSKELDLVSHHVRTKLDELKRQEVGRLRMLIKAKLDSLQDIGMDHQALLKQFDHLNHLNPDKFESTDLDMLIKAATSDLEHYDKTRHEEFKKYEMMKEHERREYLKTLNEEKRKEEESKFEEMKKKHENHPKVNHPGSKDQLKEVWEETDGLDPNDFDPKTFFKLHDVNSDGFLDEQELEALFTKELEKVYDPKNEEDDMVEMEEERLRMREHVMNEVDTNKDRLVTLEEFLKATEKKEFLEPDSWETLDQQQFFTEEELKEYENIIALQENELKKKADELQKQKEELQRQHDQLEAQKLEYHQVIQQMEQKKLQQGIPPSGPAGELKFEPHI
inactive: [1] -0.016 | [2] 0.015 | [3] 0.007 | [4] -0.019 | [5] -0.009 | [6] 0.016 | [7] 0.011 | [8] -0.003 | [9] -0.001 | [10] 0.014 | [11] 0 | [12] 0.133 | [13] -0.026 | [14] -0.007 | [15] -0.008

NBEAL2 (UniProt Q6ZNJ1)
active: [12] -0.341
inactive: [1] 0.031 | [2] -0.008 | [3] -0.069 | [4] 0.036 | [5] 0.029 | [6] -0.077 | [7] -0.017 | [8] 0.033 | [9] 0.014 | [10] 0.06 | [11] -0.025 | [13] 0.047 | [14] 0.02 | [15] 0.026

MSI2 (UniProt Q96DH6)
UniProt Q96DH6, sequence (Q96DH6 whole entry, looked up): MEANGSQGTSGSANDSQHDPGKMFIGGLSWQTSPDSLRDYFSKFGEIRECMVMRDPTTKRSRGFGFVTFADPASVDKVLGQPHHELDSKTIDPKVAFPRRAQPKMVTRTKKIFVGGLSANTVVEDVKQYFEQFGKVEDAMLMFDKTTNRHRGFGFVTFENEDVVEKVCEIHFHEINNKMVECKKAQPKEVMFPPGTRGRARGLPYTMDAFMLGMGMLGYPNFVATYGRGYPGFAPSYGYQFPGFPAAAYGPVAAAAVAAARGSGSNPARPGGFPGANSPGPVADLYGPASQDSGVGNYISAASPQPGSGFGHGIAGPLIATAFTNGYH
inactive: [1] -0.089 | [2] 0.011 | [3] 0.01 | [4] 0.009 | [5] 0.049 | [6] 0.023 | [7] -0.057 | [8] 0.029 | [9] 0.028 | [10] -0.016 | [11] 0.053 | [12] -0.046 | [13] -0.021 | [14] -0.052 | [15] 0.033

MYO1D (UniProt O94832)
inactive: [1] 0.002 | [2] -0.01 | [3] -0.036 | [4] -0.006 | [5] 0.016 | [6] -0.031 | [7] -0.004 | [8] 0.05 | [9] 0 | [10] -0.042 | [11] 0.046 | [13] 0.012 | [14] -0.027 | [15] -0.002
active: [12] -0.418

NUP133 (UniProt Q8WUM0)
inactive: [1] 0.023 | [2] -0.006 | [3] -0.026 | [4] 0.019 | [5] 0.056 | [6] -0.092 | [7] -0.039 | [8] 0.006 | [9] 0.005 | [10] -0.016 | [11] 0.045 | [12] -0.195 | [13] 0.052 | [14] 0.011 | [15] -0.033

MTA2 (UniProt O94776)
inactive: [1] 0.001 | [2] 0.017 | [3] -0.019 | [4] -0.011 | [5] 0.046 | [6] -0.062 | [7] -0.007 | [8] 0.03 | [9] -0.002 | [10] 0.001 | [11] 0.034 | [13] 0.02 | [14] 0.006 | [15] 0.021
active: [12] -0.352

OCRL (UniProt Q01968)
active: [12] -0.43
inactive: [1] -0.095 | [2] 0.083 | [3] -0.044 | [4] -0.051 | [5] 0.053 | [6] -0.089 | [7] 0.048 | [8] -0.018 | [9] -0.012 | [10] 0.024 | [11] 0.134 | [13] 0.032 | [14] 0.019 | [15] -0.032

PAXBP1 (UniProt Q9Y5B6)
UniProt Q9Y5B6, sequence (Q9Y5B6 whole entry, looked up): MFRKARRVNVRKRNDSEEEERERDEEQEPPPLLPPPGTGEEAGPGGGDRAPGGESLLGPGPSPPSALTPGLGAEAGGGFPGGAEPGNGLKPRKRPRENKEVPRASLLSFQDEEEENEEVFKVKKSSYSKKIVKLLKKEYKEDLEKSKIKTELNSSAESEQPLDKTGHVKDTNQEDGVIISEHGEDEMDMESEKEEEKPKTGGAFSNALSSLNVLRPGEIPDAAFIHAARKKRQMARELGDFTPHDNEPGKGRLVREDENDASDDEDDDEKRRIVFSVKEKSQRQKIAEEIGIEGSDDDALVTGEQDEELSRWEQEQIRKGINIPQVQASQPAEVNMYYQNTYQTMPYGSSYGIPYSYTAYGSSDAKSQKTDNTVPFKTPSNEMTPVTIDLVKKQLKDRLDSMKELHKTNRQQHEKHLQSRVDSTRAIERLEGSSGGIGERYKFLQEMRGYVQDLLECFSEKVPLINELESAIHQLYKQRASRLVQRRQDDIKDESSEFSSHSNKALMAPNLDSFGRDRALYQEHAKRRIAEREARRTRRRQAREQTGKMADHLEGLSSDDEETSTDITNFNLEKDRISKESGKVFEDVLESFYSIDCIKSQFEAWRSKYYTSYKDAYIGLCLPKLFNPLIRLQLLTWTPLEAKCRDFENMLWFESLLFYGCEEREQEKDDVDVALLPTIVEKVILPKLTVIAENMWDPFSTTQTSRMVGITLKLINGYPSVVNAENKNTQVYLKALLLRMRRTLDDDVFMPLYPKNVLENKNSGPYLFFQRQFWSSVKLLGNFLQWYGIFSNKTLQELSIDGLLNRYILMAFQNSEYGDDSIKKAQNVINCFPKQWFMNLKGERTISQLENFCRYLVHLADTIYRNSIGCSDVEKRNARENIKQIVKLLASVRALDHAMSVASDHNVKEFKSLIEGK
inactive: [1] -0.014 | [2] 0.012 | [3] -0.046 | [4] 0.011 | [5] 0.024 | [6] -0.041 | [7] -0.008 | [8] 0.031 | [9] 0.023 | [10] -0.006 | [11] 0.02 | [12] -0.146 | [13] -0.019 | [14] -0.02 | [15] -0.043

NLRP2 (UniProt Q9NX02)
inactive: [1] -0.002 | [2] 0.013 | [3] -0.019 | [4] 0.007 | [5] 0.032 | [6] -0.031 | [7] -0.008 | [8] 0.013 | [9] 0.003 | [10] 0.026 | [11] -0.031 | [13] 0.062 | [14] -0.015 | [15] 0.011
active: [12] -0.528

NBN (UniProt O60934)
UniProt O60934, sequence (O60934 whole entry, looked up): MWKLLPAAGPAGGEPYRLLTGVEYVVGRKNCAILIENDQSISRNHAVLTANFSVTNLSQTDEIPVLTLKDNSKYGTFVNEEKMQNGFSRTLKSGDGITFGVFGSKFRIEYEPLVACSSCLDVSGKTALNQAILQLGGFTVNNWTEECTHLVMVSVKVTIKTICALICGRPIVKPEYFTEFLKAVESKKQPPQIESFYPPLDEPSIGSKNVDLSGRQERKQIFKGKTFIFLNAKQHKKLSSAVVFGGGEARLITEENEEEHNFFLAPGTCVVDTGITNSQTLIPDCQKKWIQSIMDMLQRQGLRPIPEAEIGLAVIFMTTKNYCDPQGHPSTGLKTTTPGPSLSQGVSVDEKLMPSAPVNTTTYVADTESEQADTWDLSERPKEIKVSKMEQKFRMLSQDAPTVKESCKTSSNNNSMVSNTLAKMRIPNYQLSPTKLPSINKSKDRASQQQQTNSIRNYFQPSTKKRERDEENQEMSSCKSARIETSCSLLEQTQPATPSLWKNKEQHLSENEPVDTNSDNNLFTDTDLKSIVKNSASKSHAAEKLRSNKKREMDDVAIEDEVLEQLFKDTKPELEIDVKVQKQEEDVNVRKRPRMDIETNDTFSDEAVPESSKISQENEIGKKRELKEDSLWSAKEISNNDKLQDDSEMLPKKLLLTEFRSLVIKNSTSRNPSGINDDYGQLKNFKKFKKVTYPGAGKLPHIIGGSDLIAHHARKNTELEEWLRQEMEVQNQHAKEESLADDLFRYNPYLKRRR
active: [12] -0.21
inactive: [1] 0.004 | [2] 0.013 | [3] -0.019 | [4] 0.037 | [5] 0.03 | [6] 0.011 | [7] 0.005 | [8] 0.046 | [9] -0.024 | [10] -0.015 | [11] -0.009 | [13] 0.023 | [14] -0.008 | [15] -0.005

NDUFS1 isoform 2 (UniProt P28331)
UniProt P28331, sequence (P28331 whole entry, looked up): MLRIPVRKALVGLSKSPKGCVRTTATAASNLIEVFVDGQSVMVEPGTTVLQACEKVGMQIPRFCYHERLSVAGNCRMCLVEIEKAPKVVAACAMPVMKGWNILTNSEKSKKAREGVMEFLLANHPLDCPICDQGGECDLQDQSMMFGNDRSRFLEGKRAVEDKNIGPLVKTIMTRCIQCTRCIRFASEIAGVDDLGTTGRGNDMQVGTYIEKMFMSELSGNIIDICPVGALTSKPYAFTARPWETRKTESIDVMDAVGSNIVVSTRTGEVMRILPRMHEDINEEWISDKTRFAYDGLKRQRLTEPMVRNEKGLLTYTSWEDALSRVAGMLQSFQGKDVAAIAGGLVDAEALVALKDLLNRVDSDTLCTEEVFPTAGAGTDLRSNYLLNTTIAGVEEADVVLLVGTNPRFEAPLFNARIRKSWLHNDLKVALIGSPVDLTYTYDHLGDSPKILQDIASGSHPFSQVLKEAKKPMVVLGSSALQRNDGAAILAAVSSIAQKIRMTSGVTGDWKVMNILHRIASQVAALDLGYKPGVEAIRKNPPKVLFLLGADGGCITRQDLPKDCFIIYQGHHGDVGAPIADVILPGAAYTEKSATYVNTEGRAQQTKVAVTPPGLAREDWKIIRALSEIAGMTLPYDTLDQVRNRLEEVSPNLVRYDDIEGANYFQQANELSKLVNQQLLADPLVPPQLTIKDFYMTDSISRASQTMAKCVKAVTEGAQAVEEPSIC
inactive: [1] 0.005 | [2] -0.001 | [3] 0.013 | [4] -0.021 | [5] 0.009 | [6] 0.112 | [7] -0.002 | [8] -0.018 | [9] 0.003 | [10] 0.006 | [11] -0.006 | [12] 0.118 | [13] 0.032 | [14] -0.052 | [15] -0.014

OARD1 (UniProt Q9Y530)
UniProt Q9Y530, sequence (Q9Y530 whole entry, looked up): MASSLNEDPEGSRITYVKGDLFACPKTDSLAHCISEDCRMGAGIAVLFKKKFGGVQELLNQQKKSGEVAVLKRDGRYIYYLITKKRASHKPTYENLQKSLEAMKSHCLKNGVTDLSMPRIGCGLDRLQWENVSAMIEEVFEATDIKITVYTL
inactive: [1] 0.015 | [2] 0.016 | [3] -0.031 | [4] 0.005 | [5] 0.071 | [6] -0.004 | [7] -0.014 | [8] 0.036 | [9] -0.009 | [10] -0.006 | [11] -0.021 | [13] 0.051 | [14] 0.02 | [15] 0.024
active: [12] -0.456

MT-CYB (UniProt P00156)
inactive: [1] 0.063 | [2] -0.081 | [3] 0.16 | [4] 0.011 | [5] 0 | [6] -0.131 | [7] -0.184 | [8] -0.003 | [9] -0.037 | [10] -0.06 | [11] -0.064 | [12] 0.158 | [13] 0.031 | [14] 0.118 | [15] 0.174

NFKBIE (UniProt O00221)
UniProt O00221, sequence (O00221 whole entry, looked up): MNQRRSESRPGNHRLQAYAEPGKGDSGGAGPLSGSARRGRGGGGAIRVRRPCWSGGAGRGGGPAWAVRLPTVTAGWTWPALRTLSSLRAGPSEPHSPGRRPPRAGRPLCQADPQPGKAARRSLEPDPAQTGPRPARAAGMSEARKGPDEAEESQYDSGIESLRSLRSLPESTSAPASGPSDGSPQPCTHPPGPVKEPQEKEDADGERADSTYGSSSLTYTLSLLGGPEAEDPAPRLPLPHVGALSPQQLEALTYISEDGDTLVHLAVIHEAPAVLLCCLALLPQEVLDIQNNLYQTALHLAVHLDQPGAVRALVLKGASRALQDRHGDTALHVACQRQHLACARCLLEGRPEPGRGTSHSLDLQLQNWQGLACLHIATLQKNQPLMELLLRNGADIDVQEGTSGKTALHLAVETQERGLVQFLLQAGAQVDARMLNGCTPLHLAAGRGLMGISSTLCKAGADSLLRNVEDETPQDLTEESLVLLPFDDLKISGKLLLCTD
active: [4] 0.424
inactive: [1] -0.074 | [2] 0.014 | [3] -0.053 | [5] 0.002 | [6] -0.004 | [7] -0.112 | [8] 0.025 | [9] 0.061 | [10] -0.024 | [11] -0.08 | [12] 0.005 | [13] 0.114 | [14] -0.017 | [15] -0.036
